Measured values as given in PubChem BioAssay (NCATS).
Values joined by “and” are separate entries in the source; they are usually repeats but may differ in a detail not shown here. Identical values can stand only once. Active and inactive are the calls of the source. The call rests on the fitted dose curve; in most records, active means well fitted activation curve with a large enough effect; inconclusive means small, poorly fitted or top-dose-only effect; inactive means no such curve, though single readings can be large or run the other way.

biological target: Cytochrome P450 3A4 (Homo sapiens) (UniProt P08684); test: qHTS Assay for Activators of Cytochrome P450 3A4 (AID 885); settings: recombinant CYP3A4, Luciferin-PPXE luminescence, 60 min; series mostly up to 57.1 µM; further: nearly all actives have a fitted effect of over 65% in size
Sequence (P08684 whole entry, looked up): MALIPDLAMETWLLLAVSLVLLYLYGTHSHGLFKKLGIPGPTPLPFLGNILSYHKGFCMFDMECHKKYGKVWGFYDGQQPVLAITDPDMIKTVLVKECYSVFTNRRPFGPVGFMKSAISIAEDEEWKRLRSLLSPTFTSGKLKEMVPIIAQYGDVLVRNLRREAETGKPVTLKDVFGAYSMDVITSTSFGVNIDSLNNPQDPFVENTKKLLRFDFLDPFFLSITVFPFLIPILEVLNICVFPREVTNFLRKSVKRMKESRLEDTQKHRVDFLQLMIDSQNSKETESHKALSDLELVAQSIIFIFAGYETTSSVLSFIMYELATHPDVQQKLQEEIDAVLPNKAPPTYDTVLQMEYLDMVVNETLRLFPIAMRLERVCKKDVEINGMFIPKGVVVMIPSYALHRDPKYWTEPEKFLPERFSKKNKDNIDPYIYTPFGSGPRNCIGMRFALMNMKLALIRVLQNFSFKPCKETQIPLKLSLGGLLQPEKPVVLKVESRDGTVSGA
Experimental: NIH Molecular Libraries Screening Centers Network [MLSCN]
NIH Chemical Genomics Center [NCGC]
The P450 gene superfamily is involved in the metabolism and clearance of xenobiotics. This assay used human CYP3A4 to measure the dealkylation of luciferin-6' phenylpiperazinylyl (Luciferin-PPXE; […]) to luciferin. The luciferin is then measured by luminescence after the addition of a luciferase detection reagent. Luciferin-PPXE concentration in the assay was equal to its KM for CYP3A4. Inhibitors and some substrates limit the production of luciferin, and decrease measured luminescence; activators increase the production of luciferin and luminescence.
NCGC Assay Protocol Summary:
Two uL of enzyme and substrate mix (final concentrations: 20nM CYP3A4, 25uM Luciferin-PPXE, 200mM KPO4) were dispensed into a white, solid bottom 1536-well microtiter plate. 23nL of compound was transferred by a pin tool. The plate was incubated at RT for 10 min. Two uL of an NADPH regeneration solution (Promega supplied reagent) was dispensed and the reaction was allowed to continue for 60 min at RT. Then the reaction was stopped by reconstituted luciferin detection buffer. After another 20 min of incubation the plate was read on the ViewLux (Perkin Elmer) at 60 sec exposure and 2x2 binning. This protocol was carried out with Promega-Glo reagents and further information can be found at http://www.promega.com/tbs/tb325/tb325.pdf. Data were normalized to the to AC100 inhibition (57 uM ketoconazole).
Keywords: P450, CYP2D6, Luciferase, MLSMR, MLSCN, NIH Roadmap, qHTS, NCGC

Potency, inactive:
COC(=O)c1ccc(C(NC(=O)OCc2ccccc2)/C(C)=C/[C@@H](C)C(=O)N(C)Cc2cccnc2)cc1 (stereo not given in full)
Cc1cc(=O)cc2oc3cc(N)c(-c4c(C)cc(O)cc4O)c(C)c3nc1-2
FC(F)(F)c1ccc(CN2C[C@@H]3C(c4ccccc4)C4(c5cccnc5)CC3(C4)[C@H]2c2ccccc2)cc1 (stereo not given in full)
CC(=O)N1C2(C=CC1(C)C(=O)NCCN1CCOCC1)CCCCC2 (stereo not given)
COc1ccc(-c2coc3cc(OC)cc(OC)c3c2=O)cc1
CCCCCCN(C(=O)CCCCCN1C(=O)NC(c2ccc(-c3ccccc3)cc2)C(C(=O)OCc2ccccc2)=C1C)C(C(=O)NCCCC)c1ccc(OCC(=O)OC)cc1 (stereo not given)
C[C@H]1C2=C3C(C[C@H]4C(=O)N(c5ccccc5)C(=O)[C@H]4[C@H]3[C@@]3(Cc4ccccc4)C(=NCCc4c[nH]c5ccccc45)OC(=O)N3C2=O)[C@H]2C(=O)N(c3ccccc3)C(=O)[C@H]21 (stereo not given in full)
COCCNC(=O)[C@H](C)[C@@H]1C[C@@]1(C)[C@@H](NC(=O)OCc1ccccc1)c1ccccc1
CCC1=C2CC[C@H]3C(=O)N(CC)C(=O)[C@H]3[C@H]2[C@@]2(Cc3ccccc3)C(=O)N(CC3CC3)C(=O)N2C1=O
COc1ccc(/C=C/C(=O)c2cccs2)cc1OC
COC(=O)c1ccc(C(NC(=O)OCc2ccccc2)/C(F)=C/[C@@H](C)C(=O)Nc2ccc(OC)cc2)cc1 (stereo not given in full)
CCC(=O)OCC(=O)C1(OC(=O)CC)C(C)CC2C3CCC4=CC(=O)C=CC4(C)C3(Cl)C(O)CC21C (stereo not given)
CCC1=C(OC(=O)N(CC)CC)N2C(=O)OC(=NCCc3c[nH]c4ccccc34)[C@]2(C)[C@H]2C1=CC[C@H]1C(=O)N(CC(=O)OC)C(=O)[C@H]12
Cn1c(-c2nc(-c3ccccc3)cs2)nc2ccccc21
COC(=O)c1ccc(C(NC(=O)OCc2ccccc2)/C(=C/[C@@H](C)C(=O)Nc2ccc(OC)cc2)c2cccnc2)cc1 (stereo not given in full)
CCCCNC(=O)C(c1ccc(OCC(=O)OC)c(C(=O)OC)c1)N(CCC1=CCCCC1)C(=O)CCCCCN1C(=O)NC(c2ccc(-c3ccccc3)cc2)C(C(=O)OCc2ccccc2)=C1C (stereo not given)
COCCNC(=O)C1(C)C=CC2(CCCCC2)N1C(=O)c1ccccc1 (stereo not given)
COc1c2ccoc2cc2oc(C)cc(=O)c12

Activity change, positive = activation, inactive:
CC(C)C(=O)N[C@@H]1CCCN1C(=O)/C=C\c1ccccc1 -30.2% [at 11.4 µM]
CC(C)=CCC/C(C)=C/CO/N=C1/C[C@@H](O)[C@@H](O)[C@@H]2[C@@H]3C(=O)N(Cc4ccc5c(c4)OCO5)C(=O)[C@H]3CC[C@H]12 -115% [at 11.4 µM]
CO[C@H]1COC(=O)CCC[C@@H](C)[C@H](OC)COC(=O)[C@H]2CCCN2C(=O)C/C=C\[C@@H]1C -30.7% [at 11.4 µM]
Cc1cc(C)cc(C#CC2C=CC(Oc3ccc(C4CCCC4)cc3)C(CO)O2)c1 (stereo not given) -81.6% [at 11.4 µM]
COc1ccc(O[C@H]2C=C[C@@H](c3ccccc3)O[C@H]2COC(=O)CC/C(C)=N\O[C@@H](C)CN2CCCc3nc(C)c(C)cc32)cc1 -97% [at 11.4 µM]
C=CCOC(=O)C(C(C)=O)C(NC(=O)OC)c1ccc2ccccc2c1 (stereo not given) -46.5% [at 11.4 µM]
C=CCc1cccc(C2C(C)CCC3C(=O)N4C(Cc5c([nH]c6ccccc56)C4c4cc(OC)c(OC)c(OC)c4)C(=O)N32)c1 (stereo not given) -74.3% [at 11.4 µM]
COC(=O)C/C=C\[C@@H](C)[C@@H](/C=N\O[C@@H](C)c1cn([C@H](CO)Cc2ccccc2)nn1)OC -56.1% [at 11.4 µM] and -71.3% [at 11.4 µM]
C#CCCCO/N=C1/[C@H]2O[C@@H]2[C@@H](O)[C@H]2[C@H]1CCn1c(=O)n([C@@H](CC)c3ccccc3)c(=O)n12 -55.5% [at 11.4 µM]
CO[C@H]1COC(=O)C/C=C\[C@H](C)COC(=O)[C@@H](OCc2ccccc2)/C=C\[C@@H]1C -41.2% [at 11.4 µM]
CC(C)CO/N=C1/C[C@@H](O)[C@@H](O)[C@@H]2[C@@H]3C(=O)N(Cc4ccccc4)C(=O)[C@H]3CC[C@H]12 -30.2% [at 11.4 µM]
COC(=O)[C@@H]1CC[C@H](C)[C@@H](c2ccc(C)cc2)N1C(=O)c1ccc(/C=N\O[C@@H](C)CN2CCCc3nc(C)c(C)cc32)cc1 -48.9% [at 11.4 µM]
CCN1C(=O)[C@H]2[C@H]3[C@H](O)[C@H](O)C/C(=N/O[C@@H](C)c4cc(-c5c(C)cc(C)cc5C)no4)[C@@H]3CC[C@@H]2C1=O -72.9% [at 11.4 µM]
COc1ccc(OC2C=CC(c3ccccc3)OC2CO)cc1 (stereo not given) -66.9% [at 11.4 µM]
CCCCCCC1=Cc2cc(OC)c(OC)cc2C(C(C(C)=O)C(=O)OC)O1 (stereo not given) -57.6% [at 11.4 µM]
COc1ccc(/C=C/NC(=O)Cc2ccc(OC)c(OC)c2)cc1 -57.1% [at 11.4 µM] and -101% [at 11.4 µM]
COC(=O)[C@@H]1CC[C@H](C)[C@@H](c2ccc(C)cc2)N1C(=O)c1ccc(/C=N\OC[C@@H]2O[C@H](c3ccccc3)C=C[C@@H]2Oc2ccc(OC)cc2)cc1 -30% [at 11.4 µM]
CC(C)=CCC/C(C)=C/CO/N=C1/C[C@@H](O)[C@@H](O)[C@@H]2[C@@H]3C(=O)N(C4CCCCC4)C(=O)[C@H]3CC[C@H]12 -36.4% [at 11.4 µM]
CC(C)CO/N=C1/C[C@@H](O)[C@@H](O)[C@@H]2[C@@H]3C(=O)N(Cc4ccc5c(c4)OCO5)C(=O)[C@H]3CC[C@@H]12 -50.2% [at 11.4 µM]
C=CCOCC/C=C1/c2ccccc2C(OC)C1C (stereo not given) -43.5% [at 11.4 µM]
O=C1CCCC=C1[C@@H](O)COCc1ccccc1 -31.3% [at 11.4 µM]
O=C1OC(C2=CCCCC2)=NC12CC2 -40.2% [at 11.4 µM]
